Data as given in the antibiotic and cytotoxicity screens of Wong et al. (2023).
About 500 (1.3%) of roughly 39,000 compounds were called active. The sample as a whole holds a higher share of actives than the screen did.

Each compound was assayed on S. aureus RN4220 (assay: growth inhibition call (relative growth <= 0.2)). Details: 50 µM.
With `NCC1OC(OC2C(N)CC(N)C(OC3OC(CO)C(O)C(N)C3O)C2O)C(O)C(O)C1O.O=S(=O)(O)O` (centres undefined) the growth inhibition call was “inactive”.
In the case of `O=C(O)c1cn(C2CC2)c2cc(N3CCNCC3)c(F)cc2c1=O`, the growth inhibition call is reported as “inactive”.
`Cc1cc(C(=O)O)n[nH]1` was tested, and the growth inhibition call was “inactive”.
With `CC[C@@]1(O)C[C@H](O[C@H]2C[C@H](N(C)C)[C@H](O[C@H]3C[C@H](O)[C@H](O[C@H]4CCC(=O)[C@H](C)O4)[C@H](C)O3)[C@H](C)O2)c2c(cc3c(c2O)C(=O)c2c(O)cccc2C3=O)[C@H]1C(=O)OC` the growth inhibition call was “inactive”.
`O=C(NO)c1cn(-c2ccc(C[C@H]3C(=O)O[C@@H](Cc4ccccc4)[C@H]4C=C(/C=C/C5CC5)CN43)cc2)nn1` was tested, and the growth inhibition call was “inactive”.
In the case of `Nc1nc(C(=CCC(=O)O)C(=O)NC2C(=O)N3C(C(=O)O)=CCSC23)cs1` (centres undefined), the growth inhibition call is reported as “active”.
For `NS(=O)(=O)c1ccc(Cl)cc1[N+](=O)[O-]`, the growth inhibition call was “inactive”.
With `C[C@@H](NC(=O)COc1ccccc1)C(=O)O` the growth inhibition call was “inactive”.
For `C[C@H]1CN([C@@H](C)CO)C(=O)c2cccc(NS(C)(=O)=O)c2O[C@@H]1CN(C)C(=O)Nc1ccc2c(c1)OCO2`, the growth inhibition call was “inactive”.
In the case of `CS(=O)(=O)CCNCc1ccc(-c2ccc3ncnc(Nc4ccc(OCc5cccc(F)c5)c(Cl)c4)c3c2)o1` [listing 2 of 2 here], the growth inhibition call is reported as “inactive”.
For `COc1ccc(S(=O)(=O)Nc2ccc3c(c2)C(=O)N([C@H](C)CO)C[C@@H](C)[C@H](CN(C)Cc2ccc(Cl)c(Cl)c2)OCCCC[C@H](C)O3)cc1`, the growth inhibition call was “inactive”.
`CS(=O)(=O)N1C[C@@H](O)COC[C@H]2O[C@H](CC(=O)NCc3ccccc3)CC[C@@H]21` was tested, and the growth inhibition call was “inactive”.
In the case of `C[C@@H](C[N+](C)(C)C)OC(N)=O`, the growth inhibition call is reported as “inactive”.
In the case of `Cc1noc(C)c1S(=O)(=O)Nc1ccc2c(c1)C(=O)N([C@H](C)CO)C[C@H](C)[C@H](CN(C)S(=O)(=O)c1ccc(F)cc1)O2`, the growth inhibition call is reported as “inactive”.
For `C[C@H](CO)N1C[C@H](C)[C@@H](CN(C)Cc2ccncc2)Oc2c(NS(=O)(=O)c3cn(C)cn3)cccc2C1=O`, the growth inhibition call was “inactive”.
In the case of `COc1ccc(-c2cc3c(c(CCc4ccccc4)n2)[Si](C(C)C)(C(C)C)O[C@H]3c2ccccc2)cn1`, the growth inhibition call is reported as “inactive”.
In the case of `CN1CCN(CC#N)C(=O)C12CCN([C@H]1CCOC1)CC2`, the growth inhibition call is reported as “inactive”.
With `C[C@@H]1CN([C@@H](C)CO)C(=O)c2cc(NC(=O)c3ccncc3)ccc2O[C@@H](C)CCCCO[C@@H]1CN(C)S(=O)(=O)c1cn(C)cn1` the growth inhibition call was “inactive”.
In the case of `CN(C)C(=O)C[C@H]1C=C[C@@H](NC(=O)C2CC2)[C@H](CO)O1`, the growth inhibition call is reported as “inactive”.
In the case of `C[C@H](CO)N1C[C@H](C)[C@H](CN(C)S(=O)(=O)c2ccc(F)cc2)Oc2ncc(-c3ccncc3)cc2C1=O`, the growth inhibition call is reported as “inactive”.
`O=C(C[C@@H]1CC[C@@H]2[C@H](COC[C@H](O)CN2C(=O)Nc2ccc(Cl)cc2)O1)NCCc1ccncc1` was tested, and the growth inhibition call was “inactive”.
`COc1cccnc1N` was tested, and the growth inhibition call was “inactive”.
`Cc1cc(O)c(C(=O)NC(C(=O)NC2C(=O)N3C(C(=O)O)=C(CSc4nnnn4C)CSC23)c2ccc(O)cc2)cn1` (centres undefined) was tested, and the growth inhibition call was “active”.
For `C[C@H]1CCCCO[C@H](CN(C)C(=O)C2CCCCC2)[C@@H](C)CN([C@@H](C)CO)C(=O)c2cc(NC(=O)c3ccccc3)ccc2O1`, the growth inhibition call was “inactive”.
In the case of `CC1COc2c(C3(N)CC3)c(F)cc3c(=O)c(C(=O)O)cn1c23.CS(=O)(=O)O` (centres undefined), the growth inhibition call is reported as “inactive”.
For `CN(C)CCN(Cc1ccccc1)c1ccccn1.O=C(O)CC(O)(CC(=O)O)C(=O)O`, the growth inhibition call was “inactive”.
For `CC1(C)S[C@@H]2[C@H](NC(=O)[C@H](N)c3ccc(O)cc3)C(=O)N2[C@H]1C(=O)O`, the growth inhibition call was “active”.
In the case of `Cc1cc(C)cc(C(=O)N(C)[C@H](Cc2ccc(-c3ccccc3)cc2)C(=O)N[C@@H](Cc2c[nH]c3ccccc23)C(=O)O)c1`, the growth inhibition call is reported as “active”.
`C[C@@H]1CN([C@H](C)CO)C(=O)c2cccc(NC(=O)c3cnccn3)c2O[C@H]1CN(C)S(=O)(=O)c1ccccc1` was tested, and the growth inhibition call was “inactive”.
In the case of `Cc1ccc(S(=O)(=O)N(C)C[C@@H]2OCCCC[C@H](C)Oc3ccc(NC(=O)C4CCCCC4)cc3C(=O)N([C@@H](C)CO)C[C@@H]2C)cc1`, the growth inhibition call is reported as “inactive”.
For `Cc1cccnc1[C@@H](NC(=O)C1CCN(CCOc2ccc(Cl)cc2Cl)CC1)c1ccc(Cl)cc1`, the growth inhibition call was “active”.
`CO[C@@H]1CN(C)C(=O)c2ccc(NS(=O)(=O)CC(F)(F)F)cc2OC[C@H](C)N(Cc2nccs2)C[C@H]1C` was tested, and the growth inhibition call was “inactive”.
For `O=C(C[C@@H]1CC[C@@H]2[C@H](COC[C@@H](O)CN2C(=O)Nc2ccc(C(F)(F)F)cc2)O1)NCCc1ccncc1`, the growth inhibition call was “active”.
With `O=C(C[C@H]1CC[C@H]2[C@@H](COC[C@H](O)CN2C(=O)Nc2cc(Cl)cc(Cl)c2)O1)N1CCOCC1` the growth inhibition call was “inactive”.
In the case of `C[C@@H]1CN([C@@H](C)CO)C(=O)c2ccccc2-c2ccccc2CO[C@H]1CN(C)Cc1ccccc1C(F)(F)F`, the growth inhibition call is reported as “active”.
`C[C@@H]1[C@@H](c2ccccc2)OC(=O)[C@@H]2[C@H]3C(=O)N([C@@H](C)CO)[C@@H]4C(=O)N(Cc5ccccc5)CC=C[C@]34O[C@@H]2/C=C/CCC(=O)N1C` was tested, and the growth inhibition call was “inactive”.
For `CC(C)NC(=O)N(C)C[C@@H]1Oc2cc(C#Cc3ccc(F)cc3)ccc2S(=O)(=O)N([C@H](C)CO)C[C@H]1C`, the growth inhibition call was “inactive”.
`Cn1cnc(S(=O)(=O)N2C[C@@H](O)COC[C@H]3O[C@@H](CC(=O)NCc4ccc(F)cc4)CC[C@@H]32)c1` was tested, and the growth inhibition call was “inactive”.
For `C[C@@H]1CN([C@H](C)CO)C(=O)c2cc(NC(=O)CCCN(C)C)ccc2O[C@H]1CN(C)C(=O)Nc1ccccc1`, the growth inhibition call was “inactive”.
In the case of `C[C@@H]1CCCCO[C@H](CN(C)S(=O)(=O)c2cn(C)cn2)[C@H](C)CN([C@H](C)CO)C(=O)c2cc(NS(=O)(=O)c3ccccc3)ccc2O1`, the growth inhibition call is reported as “inactive”.
In the case of `COc1ccc2cc(-c3cc(-c4cc(Cl)cc(Cl)c4)nn3[C@@H](C)c3ccc(C(=O)NCCC(=O)O)cc3)ccc2c1`, the growth inhibition call is reported as “inactive”.
For `C[C@@H]1CCCCO[C@H](CN(C)C(=O)CCCN(C)C)[C@@H](C)CN([C@@H](C)CO)C(=O)c2cc(NC(=O)Nc3cccc4ccccc34)ccc2O1`, the growth inhibition call was “inactive”.
With `CO[C@@H]1CN(C)C(=O)c2cc(NC(=O)Nc3ccc(Cl)cc3)ccc2OC[C@@H](C)N(C(=O)Nc2c(C)noc2C)C[C@@H]1C` the growth inhibition call was “inactive”.
`COCC(=O)N1C[C@]2(C1)CN([C@@H](CO)c1[nH]c3cc(ccc3c12)OC)S(=O)(=O)C` was tested, and the growth inhibition call was “inactive”.
In the case of `CCCN(C)C[C@H]1OCCCC[C@@H](C)Oc2ccc(NC(=O)Nc3ccc(OC)cc3)cc2C(=O)N([C@H](C)CO)C[C@@H]1C`, the growth inhibition call is reported as “inactive”.
For `O=C(N[C@@H](c1ccccc1)c1ccc2ccccc2n1)C1CCN(CCOc2ccc(Cl)cc2Cl)CC1`, the growth inhibition call was “inactive”.
For `CO[C@H](CN(C)S(=O)(=O)c1ccc(Cl)cc1)[C@@H](C)CN([C@H](C)CO)S(=O)(=O)c1cccc(Cl)c1`, the growth inhibition call was “inactive”.
`C[C@H]1CN([C@@H](C)CO)C(=O)c2cc(NC(=O)NC3CCCCC3)ccc2O[C@H]1CN(C)Cc1ccc(Cl)c(Cl)c1` was tested, and the growth inhibition call was “inactive”.
With `CO[C@H]1CN(C)C(=O)c2ccc(NC(=O)Nc3cccc(F)c3)cc2OC[C@H](C)N(C(=O)Nc2c(C)noc2C)C[C@@H]1C` the growth inhibition call was “inactive”.
With `c1coc(CNc2nc[n+]3c4c2ncn4CC3)c1` the growth inhibition call was “inactive”.
With `COc1ccccc1S(=O)(=O)N(C)C[C@@H]1OCc2cnnn2CCCC(=O)N([C@H](C)CO)C[C@@H]1C` the growth inhibition call was “inactive”.
In the case of `CCN1CCN(C(=O)NC(C(=O)NC2C(=O)N3C(C(=O)O)=C(CSc4nnnn4C)CSC23)c2ccc(O)cc2)C(=O)C1=O` (centres undefined), the growth inhibition call is reported as “active”.
For `Cn1sccc1=O`, the growth inhibition call was “inactive”.
`Cc1cc(=O)c(C(=O)N[C@@H](C(=O)N[C@@H]2C(=O)N3C(C(=O)O)=C(CSc4nnnn4C)CS[C@H]23)c2ccc(O)cc2)c[nH]1` was tested, and the growth inhibition call was “active”.
For `C[C@H](CO)N1C[C@H](C)[C@@H](CN(C)C(=O)Nc2ccccc2)Oc2c(NC(=O)C3CCOCC3)cccc2C1=O`, the growth inhibition call was “inactive”.
With `C[C@H]1CN([C@@H](C)CO)C(=O)c2cc(NC(=O)Nc3ccc(C(F)(F)F)cc3)ccc2O[C@H]1CN(C)Cc1ccccc1` the growth inhibition call was “active”.
For `CS(=O)(=O)CCNCc1ccc(-c2ccc3ncnc(Nc4ccc(OCc5cccc(F)c5)c(Cl)c4)c3c2)o1` [listing 1 of 2 here], the growth inhibition call was “inactive”.
`C[C@@H]1CCCCO[C@@H](CN(C)C(=O)Nc2ccccc2)[C@@H](C)CN([C@@H](C)CO)C(=O)c2cc(NC(=O)Nc3ccc(C(F)(F)F)cc3)ccc2O1` was tested, and the growth inhibition call was “inactive”.
In the case of `CO[C@H]1CN(C)C(=O)c2ccc(NS(C)(=O)=O)cc2OC[C@H](C)N(C(=O)c2ccc3c(c2)OCO3)C[C@@H]1C`, the growth inhibition call is reported as “inactive”.
